We go through 54 compounds from PubChem BioAssay AID797 (University of Pittsburgh Molecular Library Screening Center, 2007).

Out of some 200,000 compounds screened, about 110 (0.055%) were called active. The sample as a whole holds a higher share of actives than the screen did. Unmarked numbers belong to inactive results. Rule as the data show it: active = inhibition above about 50%; inactive = the rest.

Chain of Serine/threonine-protein kinase D1 (Homo sapiens) (Q15139 whole entry, looked up): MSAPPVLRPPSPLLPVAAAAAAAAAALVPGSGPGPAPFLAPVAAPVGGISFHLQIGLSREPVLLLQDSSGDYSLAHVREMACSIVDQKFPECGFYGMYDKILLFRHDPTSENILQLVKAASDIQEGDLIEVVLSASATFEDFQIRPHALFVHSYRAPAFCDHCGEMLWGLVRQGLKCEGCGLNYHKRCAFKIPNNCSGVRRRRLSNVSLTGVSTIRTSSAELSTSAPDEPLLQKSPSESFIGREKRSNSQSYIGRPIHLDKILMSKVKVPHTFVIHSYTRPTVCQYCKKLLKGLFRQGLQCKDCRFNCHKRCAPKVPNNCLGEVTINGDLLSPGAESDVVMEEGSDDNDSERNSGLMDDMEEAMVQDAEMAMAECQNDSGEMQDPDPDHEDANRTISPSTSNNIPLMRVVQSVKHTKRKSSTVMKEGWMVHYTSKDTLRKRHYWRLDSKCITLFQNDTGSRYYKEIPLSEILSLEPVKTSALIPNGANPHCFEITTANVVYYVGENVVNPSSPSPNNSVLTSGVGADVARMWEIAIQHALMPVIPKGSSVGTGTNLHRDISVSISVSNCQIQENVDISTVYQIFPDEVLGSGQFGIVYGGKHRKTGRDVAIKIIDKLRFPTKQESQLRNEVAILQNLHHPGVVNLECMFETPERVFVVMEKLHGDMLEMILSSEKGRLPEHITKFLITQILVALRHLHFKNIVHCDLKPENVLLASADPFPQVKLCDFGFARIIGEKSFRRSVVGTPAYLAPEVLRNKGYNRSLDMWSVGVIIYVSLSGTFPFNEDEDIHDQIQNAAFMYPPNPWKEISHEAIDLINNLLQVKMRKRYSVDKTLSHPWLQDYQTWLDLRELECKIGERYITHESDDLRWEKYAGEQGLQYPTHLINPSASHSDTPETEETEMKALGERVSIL

This assay concerns the target Serine/threonine-protein kinase D1 (Homo sapiens) (UniProt Q15139). In words: protein kinase D1 activity blockers – biochemical, fluorescence polarization (AID 797). As to conditions: PKD1 kinase fluorescence polarization assay; stronger effect = higher value; concentration not given here.
Regarding `O=C(N/N=C/c1cccc([N+](=O)[O-])c1)C1CC(=O)N(c2ccc(Br)cc2)C1` (centres undefined), the inhibition was 0.4%.

Consider `CN(CC(=O)Nc1ccccc1F)CC(=O)Nc1ccccc1Br`, for which the inhibition was -7.89%.

Regarding `COC(=O)C1=C(C)N(c2ccc(C)cc2)/C(=C/c2ccc(O)cc2)C1=O`, the inhibition was 1.38%.

As for `C/C(=N\OCC(=O)Nc1ccc(Br)cc1)c1cccs1`, the inhibition was -6.23%.

Take `Cc1ccc(NC(=O)C(=O)NCC2CCN(C(=O)c3cccc([N+](=O)[O-])c3)CC2)cc1`: the inhibition was 4.77%.

As to `Cc1ccc(C(=O)Cc2nnc(C)s2)cc1`, the inhibition is 1.06%.

In the case of `Cc1cc(C(=O)CC#N)c(C)n1-c1c(C)n(C)n(-c2ccccc2)c1=O`, the inhibition was -2.44%.

For `C/C(CC(=O)Nc1cccc(C(F)(F)F)c1)=N\NC(=O)C(=O)NCC(C)C`, the inhibition was 3.3%.

On to `O=C(Nc1nnc(Cc2ccc(Cl)cc2)s1)c1cccnc1`, for which the inhibition is -1.74%.

`CN1CCN(C(=O)C2=C[C@H](c3ccc4c(c3)OCO4)C[C@H](OCc3ccc(CO)cc3)O2)CC1`: the inhibition was -5.9%.

For `C#CCOCCOCCOCCNc1nc(N2CCN(C(=O)[C@H](CCCCN)n3cc([C@@H](N)C(C)CC)nn3)CC2)nc(N2CCN(C(=O)[C@H](Cc3ccc(O)cc3)n3cc([C@@H](N)C(C)CC)nn3)CC2)n1` (some centres undefined), the inhibition was -0.05%.

For `S=C1NC(c2ccccc2)=NCN1c1ccc(Br)cc1`, the inhibition was 0.72%.

In the case of `O=C(N1CCCC1)C12CC3CC(C1)CC(C(=O)N1CCCC1)(C3)C2`, the inhibition was -14.2%.

Turning to `O=C(c1ccccc1)c1ccc(OCC(O)CN2CCCC2)cc1` (centres undefined), the inhibition was 13.5%.

Take `CN(C)CCCNC(=O)/C=C/c1ccc(OCc2c(F)cccc2Cl)cc1`: the inhibition is -5.92%.

Consider `CCC(=O)Nc1ccc(C(=O)N2CCN(C(=O)c3ccco3)CC2)cc1`, for which the inhibition was 2.96%.

In the case of `CC(=O)Nc1ccc(S(=O)(=O)N(CCc2ccccc2)CC(=O)N/N=C/c2ccc(C(=O)O)cc2)cc1`, the inhibition is 5.13%.

Regarding `COc1ccc2ccccc2c1CNc1nnnn1C`, the inhibition was -8.73%.

With `Cc1ccc(NC(=O)CN2CCC(C(N)=O)CC2)cc1[N+](=O)[O-]`, the inhibition is 5.71%.

As to `CCc1cc(C(N)=O)c(NC(=O)c2ccc(OC)cc2)s1`, the inhibition is -8.2%.

With `CN1CCN(C(c2cc3cc4c(cc3[nH]c2=O)OCCO4)c2nnnn2C2CCCC2)CC1` (centres undefined), the inhibition is -0.35%.

Take `COc1ccc(OCC(=O)NN2Cc3ccccc3C2=N)cc1`: the inhibition is 8.39%.

In the case of `CC(C)(C)c1nnc(N/N=C/c2ccc(O)cc2)n(N)c1=O`, the inhibition was -3.71%.

Consider `C/C(N)=C(/C#N)C(=O)COC(=O)c1cc(-c2cccc(Br)c2)nc2ccccc12`, for which the inhibition is -0.94%.

Consider `CCN(CC)CCOCCOc1ccc(Cl)c2ccccc12`, for which the inhibition was -3.28%.

`Cc1ccc(NC(=O)C2CCCN(S(=O)(=O)c3c(C)noc3C)C2)c(C)c1` (centres undefined): the inhibition was 72.5% (active).

Turning to `O=C(CN1CCN(c2ccc(O)cc2)CC1)Nc1cc(S(=O)(=O)N2CCOCC2)ccc1Cl`, the inhibition was 1.7%.

For the compound `Cc1cccc(/C(N)=N/OC(=O)c2ccccc2Cl)c1`, the inhibition was -1.38%.

As to `Cc1cc(C(=O)NNC(=S)NC(C)c2ccccc2)cs1` (centres undefined), the inhibition was 5.7%.

As for `S=C(NC1CCCCC1)NN1CCOCC1`, the inhibition was -5.63%.

Consider `Cn1c(=O)c2cc(S(=O)(=O)NCCC(=O)Nc3ccc(F)cc3F)ccc2n(C)c1=O`, for which the inhibition is -2.88%.

Consider `COc1ccc(Nc2cc(C)nc(-n3nc(C)cc3C)n2)cc1`, for which the inhibition was 56.8% (active).

`Cc1c(C(=O)NCCN2C(=O)S/C(=C\c3cccs3)C2=O)cccc1[N+](=O)[O-]`: the inhibition is 8.76%.

As to `Cc1ccc(-c2nnc(SCC(=O)N/N=C/c3cccs3)n2-c2ccc(C)cc2)cc1`, the inhibition was -3.67%.

`COc1ccc(S(=O)(=O)Nc2cccnc2)c(Cl)c1Cl`: the inhibition is -2.39%.

In the case of `S=C(NN=C1CCN(Cc2ccccc2)CC1)NC1CCCCC1`, the inhibition is 1.24%.

Regarding `COc1ccc(NC(=O)CC2C(=O)OCC3CCCCN32)cc1Cl` (centres undefined), the inhibition was -6.39%.

Take `COc1cc2c(cc1OC)C(Nc1ccc(S(N)(=O)=O)cc1)=NC(C)(C)C2`: the inhibition was -5.13%.

Regarding `O=C(Nc1cc(S(=O)(=O)N2CCOCC2)ccc1Cl)c1cc(=O)c2ccccc2o1`, the inhibition was -4.37%.

For `CCN1CN(Cc2ccccc2)CNC1=S`, the inhibition was -12%.

Take `COc1ccc(NC(=O)CCNS(=O)(=O)c2ccc3c(c2)c(=O)n(C)c(=O)n3C)cc1OC`: the inhibition is -3.26%.

Take `Cc1cccc(C(=O)OC(C)CN2CCN(C)CC2)c1` (centres undefined): the inhibition was 1.4%.

Regarding `CCO[C@H]1OC(C(=O)O)=C[C@@H](C2CCCCC2)[C@@H]1CCCO`, the inhibition was 1.68%.

As for `Cc1ccc2c(=O)oc(N(C)C)nc2c1`, the inhibition is 1.27%.

`CC(C)(C)NC(=O)NC(=O)CN1CCC(Cc2ccccc2)CC1`: the inhibition is -4.14%.

For the compound `O=C(CCc1ccccc1)NNC(=O)c1ccc(Br)cc1`, the inhibition is 4.58%.

With `CCOC(=O)c1cnc(SCC(=O)Nc2ccccc2C(=O)OC)nc1N`, the inhibition was -2.4%.

As for `C=CCn1cc(-c2cccc(C(F)(F)F)c2)cc(C#N)c1=O`, the inhibition is 7.22%.

Take `CC(C)CC(CO)N1CCN(C(=O)c2ccc(Cl)cc2Cl)CCC1=O` (centres undefined): the inhibition is -14%.

Take `CCOC(=O)Cc1ncccc1C(=O)Nc1ccc(OC(F)(F)F)cc1`: the inhibition was -0.72%.

Turning to `CCCCCCNCCn1cnc2c(N)ncnc21`, the inhibition is 6.16%.

Take `OC(CNCc1ccc(Cl)c(Cl)c1)c1ccccc1` (centres undefined): the inhibition is -3.03%.

Consider `O=C(NCCN1CCOCC1)Nc1cccc(Cl)c1`, for which the inhibition was -8.08%.

Turning to `CN(CCc1cn[nH]c1)C(=O)CC1C(=O)NCCN1Cc1cccc(Oc2ccccc2)c1` (centres undefined), the inhibition is -3.31%.
